Source: PubChem BioAssay
TGFb SMAD3 inh = TGF-b pathway inhibition; HepG2 CAGA-GFP TGF-b/SMAD3 reporter, GFP fluorescence, 18 h; TGF-beta stimulated, 500 pg/mL final; Potency, µM (top dose mostly 46.1 µM), for inactives: at the highest dose activity, negative = inhibition, actives largely listed as inhibitors; AID 588855; 1.2% of 410,000 active; further: potency means the concentration at half of the fitted maximal effect; on the % scale 0 is the no-effect control and ±100 the full control effect; nearly all actives have a fitted effect of over 65% in size
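HEPG2 CAGA-GFP, 1000 cells/well; 2 h settle, 37 C; cpd via pin tool; TGF-b 500 pg/mL final; 18 h, 37 C; GFP imaging ex488/em500-530; %Activity normalised to -TGF-b and +DMSO controls; CRC fit, curve class.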
DT40 TDP1 CPT = growth inhibition of DT40 Tdp1-/-;hTDP1 cells with camptothecin (screen for TDP1 inhibitors); chicken DT40 Tdp1-/-;hTDP1 cells + 20 nM CPT, ATP luminescence, 48 h; Potency, µM (top dose mostly 46.2 µM), for inactives: at the highest dose activity change, negative = growth inhibition, usual class: inhibitors; 12% of 420,000 active; AID 686979; further: potency means the concentration at half of the fitted maximal effect; on the % scale 0 is the no-effect control and ±100 the full control effect; nearly all actives have a fitted effect of over 55% in size
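Cell growth measured by CellTiter-Glo luminescence after a minimum 48 h, 37 C compound exposure with 20 nM CPT in Tdp1-knockout DT40 cells stably expressing hTDP1, seeded 400/well; qHTS titration format.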
IL1B secr inh = inflammasome signaling inhibition, IL-1 beta readout; THP-1 LPS/ATP IL-1B secretion, AlphaLISA, 16 h; active compounds read low; activity change, % at 57.5 µM; 4.7% of 360,000 active; AID 743279; in the data active means activity change below about -50%; inconclusive means mostly about -30% to -49%; further: on the % scale 0 is the no-effect control and ±100 the full control effect
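Secreted IL-1B measured by AlphaLISA bead assay after 16 h compound exposure of THP-1 cells; compounds (final up to 57.5 uM) added 1 h before LPS (250 ng/mL) and ATP (1.25 mM) stimulation; lower signal means less secretion.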
HepG2 tox = HepG2 cytotoxicity, counter-screen for TGF-b inhibitors; AID 588856; 0.76% of 410,000 active; HepG2 CAGA-GFP viability, ATP luminescence, 18 h; Potency, µM (series often up to 46.1 µM), for the others: at the highest dose activity change, negative = cytotoxicity, hits mostly cytotoxic; further: potency means the concentration at half of the fitted maximal effect
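HepG2 CAGA-GFP cells (1000/well, DMEM with 1% FBS) received compound, then TGF-beta at 500 pg/mL final, and were incubated 18 hours at 37 degrees C. Viability was read by CellTiter-Glo luminescence. Media-only wells were set as complete cell-killing and DMSO as no toxicity.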
TDP1 cell noCPT = qHTS for Inhibitors of human tyrosyl-DNA phosphodiesterase 1 (TDP1): qHTS in cells in absence of CPT; DT40 Tdp1-/- hTDP1 cells, no CPT, ATP luminescence, 48 h; Potency, µM (series often up to 46.2 µM), for inactives: at the top dose activity change, negative = growth inhibition, hits mostly inhibitors; 15% of 420,000 active; AID 686978, 2013; further: potency means the concentration at half of the fitted maximal effect; on the % scale 0 is the no-effect control and ±100 the full control effect; nearly all actives have a fitted effect of over 55% in size
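Chicken DT40 Tdp1-/- cells complemented with human TDP1, screened without camptothecin (DMSO vehicle only), 400 cells/well. Compounds pin-transferred, cells incubated at 37 °C for at least 48 hr. Growth read as ATP-dependent luminescence (CellTiter-Glo, 30 min at RT).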
ASM inhibitor = human S-ASM enzyme inhibition; Potency, µM (doses to about 57.5 µM), for the others: at the top dose activity change, negative = inhibition, actives largely listed as inhibitors; 0.006% of 340,000 active; placental ASM, HMU-PC fluorogenic substrate, 60 min; further: potency means the concentration at half of the fitted maximal effect
Target sequence (P17405 47-631 limits assumed): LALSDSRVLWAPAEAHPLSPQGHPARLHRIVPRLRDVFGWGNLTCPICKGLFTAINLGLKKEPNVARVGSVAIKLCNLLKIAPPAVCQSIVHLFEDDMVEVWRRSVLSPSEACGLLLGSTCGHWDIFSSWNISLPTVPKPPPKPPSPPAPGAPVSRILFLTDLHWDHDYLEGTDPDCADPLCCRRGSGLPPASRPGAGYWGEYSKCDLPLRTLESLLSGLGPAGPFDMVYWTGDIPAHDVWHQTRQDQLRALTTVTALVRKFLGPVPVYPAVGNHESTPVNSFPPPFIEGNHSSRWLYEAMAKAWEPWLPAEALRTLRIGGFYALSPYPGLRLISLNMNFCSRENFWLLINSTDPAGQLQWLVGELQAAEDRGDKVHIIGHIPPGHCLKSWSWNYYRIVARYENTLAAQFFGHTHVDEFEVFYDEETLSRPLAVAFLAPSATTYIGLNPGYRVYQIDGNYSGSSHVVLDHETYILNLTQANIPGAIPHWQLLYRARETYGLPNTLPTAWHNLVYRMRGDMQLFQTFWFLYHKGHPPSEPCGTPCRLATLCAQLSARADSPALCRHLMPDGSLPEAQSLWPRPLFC
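qHTS format. ASM enzyme prepared from human placenta hydrolyses the fluorogenic substrate HMU-PC0 (9 uM final) over 60 min at 37 °C after a 10 min compound preincubation.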
* marks the source's active call; other numbers are inactive results; ? = inconclusive; · = no result shown; ! = not active in a repeat; [ ] = another dose, or the depositor's remark. This is a sample that favours compounds with a hit; in the whole collection about 19% have one here. Unless noted, the call rests on the fitted dose curve; in most records, active means well fitted curve in the direction sought with a large enough effect; inconclusive means small, poorly fitted or top-dose-only effect, or another doubt; inactive means no such curve, though single readings can be large; an effect the other way counts as inactive or inconclusive.

SMILES	TGFb SMAD3 inh	DT40 TDP1 CPT	IL1B secr inh	HepG2 tox	TDP1 cell noCPT	ASM inhibitor
COc1ccc(N2CCN(C(=O)c3ccc(COc4ccc5c(C)cc(=O)oc5c4)cc3)CC2)cc1	?	?	-20.1	-14.5%	16.4µM*	51.4%
O=C(CCS(=O)(=O)c1ccc(Br)cc1)N1CCN(c2ccc(F)cc2)CC1	-27.8%	?	-8.9	-8.7%	16.4µM*	0.4%
COc1ccc(S(N)(=O)=O)cc1C(=O)NNC(=O)c1cccc(S(=O)(=O)N2CCOCC2)c1	-11.7%	?	0.8	-1.0%	?	3.3%
Cc1ccc2c(c1)C(=C(C#N)C#N)C(=O)N2CCN1CCCCC1	-12.3%	23.1µM*	-9.8	-182.4%	18.4µM*	9.2%
COc1ccccc1NS(=O)(=O)c1ccc(NN=C2CCCCC2)c([N+](=O)[O-])c1	-10.5%	18.4µM*	0.0	-14.5%	25.9µM*	-13.2%
Cc1ccc(CSc2nc3ccncc3[nH]2)cc1	-16.0%	?	-16.7	-89.7%	14.6µM*	-0.9%
O=C(Nc1cc(Cl)cc(Cl)c1)c1ccc(F)c(S(=O)(=O)N2CCCC2)c1	?	16.4µM*	·	-32.1%	20.6µM*	·
CSc1nc2ccc(NC(=O)COc3ccccc3F)cc2s1	1.9%	-14.4%	25.7	-18.3%	?	-6.9%
COc1cccc(NC(=O)Cn2c(=O)n(CCCC(=O)NCc3ccc4c(c3)OCO4)c(=O)c3ccccc32)c1	2.6%	-12.1%	·	-4.3%	-3.2%	·
Cc1ccc(S(=O)(=O)N2CCN(C(=O)CCCN3C(=O)NC4(CCCC4)C3=O)CC2)cc1C	2.8%	?	2.0	3.0%	-27.3%	5.5%
Cc1cc(C)c(C)c(S(=O)(=O)Nc2ccccc2C(=O)NCCCn2ccnc2)c1C	11.4%	4.61µM*	-12.3	-91.3%	5.8µM*	-1.2%
O=C(NCCc1ccc(Cl)cc1)c1cc(-c2ccccc2)n[nH]1	-0.4%	?	·	-35.2%	-12.5%	·
CSc1cccc(CN2CCC(CCC(=O)NC3CC3)CC2)c1	2.4%	-9.0%	-1.2	4.8%	-19.0%	-2.2%
O=C(NCC1CC1)Nc1ccccc1F	14.0%	-10.5%	10.6	3.0%	16.2%	192.1%
COC(=O)C1CCN(C(=O)/C=C/c2ccc3c(c2)OCO3)CC1	-15.5%	?	23.1	-18.9%	16.4µM*	4.2%
COc1c(O[C@@H]2O[C@H](CO)[C@@H](O)[C@H](O)[C@H]2O)cc2c(c1OC)-c1ccc(SC)c(=O)cc1[C@@H](NC(C)=O)CC2	·	12.4%[21.1 µM]	·	·	-0.9%[21.1 µM]	·
O=C1C(c2ccccc2)=[N+]([O-])c2ccccc21	?	5.17µM*	-87.9*	11.2µM*	4.11µM*	-1.0%
Cc1ccc(NC(=O)COC(=O)c2ccc(=O)n(Cc3ccccc3)n2)cc1F	-15.8%	10.4%	15.5	-3.3%	-1.3%	-0.1%
COc1ccc(-c2nc(N)nc(N)n2)c(O)c1	-3.1%	14.6µM*	-24.2	-17.9%	16.4µM*	3.3%
NC(=O)c1ccsc1NC(=O)COC(=O)Cc1c[nH]c2ccccc12	-6.4%	?	5.6	-25.4%	16.4µM*	-5.1%
COc1ccc(-c2cc(=O)oc3cc(OC(C)C(=O)NCCCn4ccnc4)ccc23)cc1 (stereo unspecified)	1.9%	18.4µM*	51.5	-18.7%	20.6µM*	-2.7%
O=C(N/N=C/c1cc([N+](=O)[O-])ccc1O)C(O)(c1ccccc1)c1ccccc1	-5.7%	?	182.5	-18.8%	16.4µM*	-12.8%
CN(C)CCCNc1ncnc2oc(-c3ccccc3)c(-c3ccccc3)c12	-19.6%	?	-82.7*	0.0%	?	-0.9%
CCN(C(=O)COC(=O)Cn1c(C)csc1=O)c1c(N)n(Cc2ccccc2)c(=O)[nH]c1=O	-4.3%	-15.0%	-14.5	-1.3%	-11.9%	-0.9%
O=c1[nH]cc(C=NNc2ccccc2)c(=O)[nH]1	-3.4%	-1.2%	28.4	-30.2%	-7.6%	·
SMILES	TGFb SMAD3 inh	DT40 TDP1 CPT	IL1B secr inh	HepG2 tox	TDP1 cell noCPT	ASM inhibitor
COc1ccc(CCC(=O)OCC(=O)NC(=O)c2ccc(Cl)cc2)cc1	-4.0%	-14.4%	8.7	-0.6%	-27.8%	-2.2%
COc1ccc(NC(=O)CN2CCN(CC(=O)Nc3ccccc3F)CC2)c(OC)c1	?	23.1µM*	-11.6	-37.9%	?	3.4%
CCOc1ccc(Oc2ccc(S(=O)(=O)N3CCOCC3)cc2NC(=O)C2=COCCO2)cc1	1.5%	?	-3.1	4.9%	23.1µM*	-0.2%
O=S(=O)(c1ccc2nc(SCc3cccc(Cl)c3)[nH]c2c1)N1CCOCC1	0.0%	?	-17.0	·	?	-9.3%
CCN(CC1COc2ccccc2O1)C(=O)c1ccc(Cl)c(S(=O)(=O)N2CC(C)OC(C)C2)c1 (stereo unspecified)	-19.9%	7.31µM*	-3.0	-7.4%	4.61µM*	-3.2%
COC(=O)Oc1ccccc1C(=O)O	·	6.2%	·	·	2.5%	·
Cc1[nH]c2ccccc2c1SCCNC(=O)c1ccccc1F	?	?	·	-24.1%	?	·
Cc1cccc(N2CCN(C(=O)Cn3c(C)c4cnn(-c5ccccc5)c(=O)c4c3C)CC2)c1C	?	7.31µM*	·	-42.4%	5.8µM*	·
O=C(CNC(=O)c1ccccc1)OCC(=O)c1cccs1	3.1%	-6.5%	-0.7	-12.4%	-9.1%	-1.2%
CCOc1ccc(-c2nnc3n2N=C(c2ccc(OC)cc2)CS3)cc1	19.0%	-24.6%	21.5	-2.6%	?	-14.9%
CCCCc1c(C)c2ccc(OC)c(/C(C)=N\O)c2oc1=O	-13.4%	?	?	-22.4%	18.4µM*	16.6%
COc1ccc(S(=O)(=O)Nc2ccc3c(c2)CC(=O)N([C@@H](C)CO)C[C@@H](C)[C@@H](CN(C)Cc2ccccc2)O3)cc1	?	18.4µM*	-15.2	-19.4%	16.4µM*	-0.7%
O=C(O)c1ccccc1Nc1ccccc1	-0.8%	20.6µM*!	8.7	-3.6%	?	-1.6%
CC1CCc2c(sc(NC(=O)CN3CCN(C(=O)c4ccco4)CC3)c2C#N)C1 (stereo unspecified)	-15.8%	18.4µM*	-7.7	-28.3%	25.9µM*	-1.3%
CCOC(=O)[C@H]1[C@H]2COc3cc(OC)ccc3[C@@H]2N2C(=O)c3cc(F)c(F)cc3NC(=O)[C@@]12C	-0.4%	?	-17.7	-16.9%	?	-7.1%
